These results are taken from PubChem BioAssay.

Activity calls are given as the source filed them.

The subject of assay [1] is Wnt5a (protein binding on small-molecule microarray). The experiment in a line: small molecules binding Wnt5a protein – biophysical, small-molecule microarray, 635/667 nm fluorescence, primary screen (AID 1142).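 Also: fluorescence read at 667 nm with signal to noise per printed feature.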 The following applies: 635 nm fluorescence, higher = more signal.
Assay [2] is described as follows: ATP-based viability of Huh7 replicon cells – cell-based, CellTiter-Glo luminescence, basal, 48 h, cytotoxicity control for HCV replication inhibitor project, primary screen (AID 1143).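 Also: Huh7 hepatoma cells carrying a hepatitis C replication reporter with no stimulus; test concentration not given here.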 The following applies: higher = more signal, called active from +8 up or from −8 down.
A short description of assay [3]: basal CRE-LacZ reporter activity in PC12 – cell-based, unstimulated, primary screen (AID 1145). The following applies: no forskolin, luminescence, 4.5 h, higher = more signal, called active from +8 up or from −8 down.
A short description of assay [4]: forskolin-driven CRE-LacZ activity in PC12 – cell-based, CRE-LacZ reporter, forskolin-stimulated, primary screen (AID 1146).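 Also: PC12 cells with 6xCRE LacZ reporter stimulated by forskolin 10 µM; beta-galactosidase reporter signal reflecting CREB driven transcription.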 The following applies: luminescence, 4.5 h, higher = more signal, called active from +8 up or from −8 down.
Assay [5] concerns the target Streptavidin (Streptomyces avidinii) (UniProt P22629). The experiment in a line: compounds binding control protein streptavidin – biophysical, small-molecule microarray, 635/667 nm fluorescence, artefact control for SMM compound annotation, primary screen (AID 1147).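 Also: signal reflects streptavidin binding to arrayed compounds as a control protein.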 The following applies: higher = more signal.
Assay [6] is described as follows: probe aInhba binding on compound microarray – biochemical, small-molecule microarray, 635/667 nm fluorescence, primary screen (AID 1148).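 Also: score merges 667nm spot fluorescence with signal-to-noise for antibody binding to printed compounds.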 The following applies: higher = more signal.
Assay [7] has as its target Torsin-1A (Homo sapiens) (UniProt O14656). The experiment in a line: TOR1A wild-type binding on microarray – cell lysate, small-molecule microarray, lysate, 635/667 nm, primary screen (AID 1149). The following applies: COS7 hTOR1A-WT lysate, 635 nm fluorescence, higher = more signal.
Assay [8] shares this target. The experiment in a line: torsin A mutant lysate binding on microarrays – cell lysate, small-molecule microarray, COS7 lysate, 635/667 nm fluorescence, primary screen (AID 1150).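 Also: score pools 667 nm emission and signal to noise measuring lysate protein binding.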 The following applies: COS7 hTOR1A mutant lysate, 635 nm fluorescence, higher = more signal.
Assay [9] relates to Sonic hedgehog protein (Shh). The assay can be described thus: Sonic hedgehog microarray binding compounds – biochemical, small-molecule microarray, 635/667 nm fluorescence, primary screen (AID 1151).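 Also: Shh protein binding to compounds spotted on small-molecule microarray slides; score combines spot fluorescence intensity with signal-to-noise across triplicate slides.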 The following applies: 635 nm fluorescence, higher = more signal.
The nature of assay [10]: optical density shifts of acrAB sulA E. coli – strain DRC41, OD650, 48 h, E. coli filamentation inducer project, primary screen (AID 1152).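 Also: E. coli MC1000 strain DRC41 lacking acrAB efflux pump and sulA.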 The following applies: higher = more signal, called active from +8 up or from −8 down.
Assay [11] can be described thus: probe aLefty1 binding on compound microarray – biochemical, small-molecule microarray, 635/667 nm fluorescence, primary screen (AID 1153).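 Also: score merges spot fluorescence with signal-to-noise ratio from the scanned slide images.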 The following applies: higher = more signal.
Assay [12] is described as follows: plasmodial surface anion channel blockers, osmotic lysis – cell-based, P. falciparum Indochina, OD700, 1 h, primary screen (AID 1154). The following applies: P. falciparum Indochina infected RBC osmotic lysis, higher = more signal, called active from +8 up or from −8 down.
Assay [13] can be described thus: plasmodial surface anion channel blockers, osmotic lysis – cell-based, P. falciparum Indochina, OD700, 2 h, primary screen (AID 1155).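 Also: lysis reports solute entry through the parasite surface anion channel PSAC.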 The following applies: P. falciparum Indochina infected erythrocytes, higher = more signal, called active from +8 up or from −8 down.
Assay [14] in a line: changes in parasitized red cell lysis, either direction – P. falciparum Indochina, OD700, 3 h, PSAC antagonist project, primary screen (AID 1156). The following applies: P. falciparum-infected erythrocytes, osmotic lysis, higher = more signal, called active from +8 up or from −8 down.
Assay [15] in a line: plasmodial surface anion channel blockers, osmotic lysis – cell-based, P. falciparum Indochina, OD700, 18 h, primary screen (AID 1157). The following applies: P. falciparum Indochina infected erythrocytes, osmotic lysis OD700, 18 h; higher = more signal, called active from +8 up or from −8 down.
Assay [16] in a line: S6 kinase pathway phospho-S6 level changes – cell-based, A549, cytoblot, luminescence, serum-stimulated, primary screen (AID 1158).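 Also: serum-stimulated A549 lung adenocarcinoma cells; signal is phosphorylated S6 detected by cytoblot immunostaining with HRP secondary.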 The following applies: 5 h, higher = more signal.
The target of assay [17] is NADPH oxidase 2 (Homo sapiens) (UniProt P04839). The assay can be described thus: compounds shifting NOX2 Amplex Red fluorescence – cell-based, HEK293-NOX2, PMA-stimulated, NOX inhibitor project, primary screen (AID 1159). Also: test concentration not given here. The following applies: 45 min, higher = more signal, called active from +8 up or from −8 down.
NADPH oxidase 2 (Homo sapiens), sequence (P04839 whole entry, looked up): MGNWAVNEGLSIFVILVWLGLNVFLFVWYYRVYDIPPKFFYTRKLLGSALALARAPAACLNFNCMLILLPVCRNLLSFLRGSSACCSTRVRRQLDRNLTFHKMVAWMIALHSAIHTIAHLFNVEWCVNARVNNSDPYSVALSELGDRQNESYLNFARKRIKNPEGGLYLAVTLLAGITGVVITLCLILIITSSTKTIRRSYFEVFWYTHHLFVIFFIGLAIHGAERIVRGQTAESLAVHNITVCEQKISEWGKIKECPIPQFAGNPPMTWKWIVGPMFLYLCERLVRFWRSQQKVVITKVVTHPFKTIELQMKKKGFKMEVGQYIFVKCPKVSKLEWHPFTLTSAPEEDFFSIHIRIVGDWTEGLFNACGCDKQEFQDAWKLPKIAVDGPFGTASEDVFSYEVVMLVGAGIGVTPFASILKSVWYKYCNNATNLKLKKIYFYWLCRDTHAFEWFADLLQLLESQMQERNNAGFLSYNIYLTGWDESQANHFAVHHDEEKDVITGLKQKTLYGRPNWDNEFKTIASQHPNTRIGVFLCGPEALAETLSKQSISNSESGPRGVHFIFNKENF
For assay [18], the target named is NADPH oxidase 4 (Homo sapiens) (UniProt Q9NPH5). The experiment in a line: compounds shifting NOX4 Amplex Red fluorescence – cell-based, HEK293-NOX4, tetracycline-induced, NOX inhibitor project, primary screen (AID 1160). The following applies: HEK293-NOX4, Amplex Red H2O2 fluorescence, 45 min; higher = more signal, called active from +8 up or from −8 down.
NADPH oxidase 4 (Homo sapiens), sequence (Q9NPH5 whole entry, looked up): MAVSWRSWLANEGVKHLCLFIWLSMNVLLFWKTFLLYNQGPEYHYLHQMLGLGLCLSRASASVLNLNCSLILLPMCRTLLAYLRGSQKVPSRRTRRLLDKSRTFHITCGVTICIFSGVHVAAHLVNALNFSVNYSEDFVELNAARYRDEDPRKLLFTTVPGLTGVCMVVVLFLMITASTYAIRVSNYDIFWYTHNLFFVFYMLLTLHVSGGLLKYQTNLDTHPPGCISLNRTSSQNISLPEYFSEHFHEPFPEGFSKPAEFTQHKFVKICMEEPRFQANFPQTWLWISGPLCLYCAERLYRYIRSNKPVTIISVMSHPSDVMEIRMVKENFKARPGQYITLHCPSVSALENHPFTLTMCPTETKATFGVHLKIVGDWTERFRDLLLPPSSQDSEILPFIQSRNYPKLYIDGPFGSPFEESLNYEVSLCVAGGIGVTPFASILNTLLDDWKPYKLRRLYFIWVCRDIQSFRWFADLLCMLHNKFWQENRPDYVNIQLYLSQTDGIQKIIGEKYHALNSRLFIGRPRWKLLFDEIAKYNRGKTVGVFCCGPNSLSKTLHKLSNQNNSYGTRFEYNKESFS
Assay [19] has as its target NADPH oxidase 5 (Homo sapiens) (UniProt Q96PH1). The experiment in a line: compounds shifting NOX5 Amplex Red fluorescence – cell-based, HEK293-NOX5, NOX inhibitor project, primary screen (AID 1161). The following applies: HEK293-NOX5, ionomycin, 45 min, higher = more signal.
Assay [20] in a line: compound effects on lung adenocarcinoma cell viability – A549, calcein-AM fluorescence, 48 h, basal, profiling panel (AID 1162). Also: test concentration not given here. The following applies: higher = more signal.

NADPH oxidase 5 (Homo sapiens), sequence (Q96PH1 whole entry, looked up): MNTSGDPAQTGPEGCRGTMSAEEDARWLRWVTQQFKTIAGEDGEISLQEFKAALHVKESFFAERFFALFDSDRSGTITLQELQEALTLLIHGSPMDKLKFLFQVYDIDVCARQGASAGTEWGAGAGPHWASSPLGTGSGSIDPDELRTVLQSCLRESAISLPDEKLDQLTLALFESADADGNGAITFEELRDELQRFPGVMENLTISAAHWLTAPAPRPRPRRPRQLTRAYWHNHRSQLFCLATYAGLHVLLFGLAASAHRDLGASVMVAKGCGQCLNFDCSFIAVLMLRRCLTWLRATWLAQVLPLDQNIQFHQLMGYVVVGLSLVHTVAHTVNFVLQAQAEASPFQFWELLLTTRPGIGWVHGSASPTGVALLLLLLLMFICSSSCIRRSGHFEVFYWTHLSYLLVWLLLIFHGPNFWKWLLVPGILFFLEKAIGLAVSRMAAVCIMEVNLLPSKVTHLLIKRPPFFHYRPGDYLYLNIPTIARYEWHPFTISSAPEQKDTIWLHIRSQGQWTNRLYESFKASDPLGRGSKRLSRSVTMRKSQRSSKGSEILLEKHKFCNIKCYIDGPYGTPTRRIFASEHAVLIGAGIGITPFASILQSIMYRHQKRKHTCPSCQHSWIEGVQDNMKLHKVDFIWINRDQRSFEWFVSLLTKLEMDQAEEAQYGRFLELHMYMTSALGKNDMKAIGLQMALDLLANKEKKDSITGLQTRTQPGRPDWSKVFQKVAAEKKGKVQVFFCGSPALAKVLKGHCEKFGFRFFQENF
Streptavidin (Streptomyces avidinii), sequence (P22629 whole entry, looked up): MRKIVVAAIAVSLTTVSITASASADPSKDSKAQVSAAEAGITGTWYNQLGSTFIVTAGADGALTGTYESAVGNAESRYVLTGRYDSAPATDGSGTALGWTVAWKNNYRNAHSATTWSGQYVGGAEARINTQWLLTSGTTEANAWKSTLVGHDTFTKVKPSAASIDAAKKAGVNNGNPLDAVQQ
Torsin-1A (Homo sapiens), sequence (O14656 whole entry, looked up): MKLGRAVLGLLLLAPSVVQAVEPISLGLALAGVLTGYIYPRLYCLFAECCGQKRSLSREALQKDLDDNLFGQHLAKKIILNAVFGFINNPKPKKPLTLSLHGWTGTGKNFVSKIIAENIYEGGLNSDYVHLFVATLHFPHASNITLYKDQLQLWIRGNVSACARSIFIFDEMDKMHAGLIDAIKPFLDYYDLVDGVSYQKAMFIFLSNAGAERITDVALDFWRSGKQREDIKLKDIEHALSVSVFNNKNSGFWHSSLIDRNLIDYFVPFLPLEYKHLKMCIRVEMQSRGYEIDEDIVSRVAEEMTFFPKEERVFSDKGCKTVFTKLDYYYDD

For `C=CC[C@]1(C(=O)N(C)C)N=C(c2ccc(OCCCO)cc2)O[C@H]1c1ccccc1CN=[N+]=[N-]`, the composite z-score in assay [1] is 0.508; in assay [5] it was 1.39; in assay [6], 0.0388; in the assay with Torsin-1A (Homo sapiens) [7], 0.581; in the assay with Torsin-1A (Homo sapiens) [8] it was 1.1; in [9] it was 0.0463. The same molecule returned a composite z-score in assay [11] of -0.237. In addition, the z-score in [2] is -1.79 (inactive); in [3] it was 2.8 (inactive); in assay [4], -1.16 (inactive); in assay [10], 1.19 (inactive); in assay [12], 11.8 (active); in assay [13], 1.47 (inactive). For the same molecule, the z-score is 2.63 (inactive) in assay [14]; 0.817 (inactive) in [15]; 0.434 in assay [16]; 1.23 (inactive) in assay [17]; 0.653 (inactive) in assay [18]; -1.25 in assay [19]. In addition, the z-score in [20] was 0.937.
Turning to `C=CCOC(=O)[C@H]1[C@@H]2C(=O)O[C@@H](c3ccccc3)[C@@H](c3ccccc3)N2[C@@H](c2ccc(OCCOC(=O)[C@H]3C[C@H]4C(=O)N5CCC[C@H]5C(=O)N4[C@H]3c3cccc(OCCO)c3)cc2)[C@]12C(=O)Nc1ccccc12`, the composite z-score is 0.135 in assay [1]; -0.0186 in assay [5]; -0.0849 in [6]; 0.292 with Torsin-1A (Homo sapiens) [7]; 1.54 with Torsin-1A (Homo sapiens) [8]; 1.18 in [9]. Moreover, the composite z-score in assay [11] is -0.106. The z-score in assay [2] is -2.03 (inactive); in assay [3], 1.22 (inactive); in assay [4], -0.378 (inactive); in [10], 1.18 (inactive); in assay [12] it was 5.04 (inactive); in [13], 1.7 (inactive). The z-score in assay [14] was -0.158 (inactive); in [15], 0.741 (inactive); in assay [16], -0.0338; in assay [17], 2.26 (inactive); in assay [18], 1.57 (inactive); in assay [19], 1.43. Besides, the z-score in [20] is 0.552.
With `CC(C)(C)OC(=O)CC[C@]1(C(=O)NCc2ccccc2)COC(c2ccc(OCCCO)cc2)=N1`, the composite z-score is 0.433 in assay [1]; 0.74 in assay [5]; -0.0308 in [6]; -0.208 in the assay with Torsin-1A (Homo sapiens) [7]; 1.11 in the assay with Torsin-1A (Homo sapiens) [8]; -0.743 in [9]. This molecule had a composite z-score in [11] of 0.0738. Besides, the z-score in assay [2] is -1.47 (inactive); in [3] it was 1.7 (inactive); in assay [4], -1.32 (inactive); in assay [10], 2.02 (inactive); in [12], 18.7 (active); in assay [13], 1.92 (inactive). In addition, the z-score is 1.99 (inactive) in assay [14]; -1.39 (inactive) in [15]; 0.719 in [16]; 0.117 (inactive) in assay [17]; 0.804 (inactive) in assay [18]; -1.01 in [19]. Moreover, in assay [20], the z-score is 0.661.
In the case of `CC(CO)N1C(=O)[C@@H]2C3C(=O)OCCC/C=C\[C@H]3OC23C=CCN(Cc2ccccc2)C(=O)[C@@H]13` (stereo not given in full), the composite z-score in assay [1] is -0.146; in assay [5], -1.03; in assay [6] it was -0.31; in the assay with Torsin-1A (Homo sapiens) [7], -0.462; with Torsin-1A (Homo sapiens) [8] it was -0.276; in assay [9], 0.194. Further, in assay [11], the composite z-score is -0.24. Also, the z-score was -0.182 (inactive) in [2]; -0.753 (inactive) in assay [3]; -0.954 (inactive) in assay [4]; 2.52 (inactive) in [10]; 0.38 (inactive) in [12]; -0.999 (inactive) in assay [13]. In addition, the z-score in assay [14] was -0.513 (inactive); in assay [15], -0.899 (inactive); in assay [16], 0.467; in assay [17], 0.456 (inactive); in assay [18], -0.322 (inactive); in assay [19] it was 1.36. Besides, the z-score in [20] was 1.59.
Consider `C=CCC(OC(C)=O)[C@@H]1[C@@H](N(Cc2ccc(-c3cccc(C(F)(F)F)c3)o2)C(=O)c2ccc(-c3ccccc3)cc2)c2cc(OCCCO)ccc2N1C(=O)Cc1ccc(OC)cc1` (stereo not given in full), for which the composite z-score in assay [1] is 0.0578; in [5], -0.152; in [6], -0.273; with Torsin-1A (Homo sapiens) [7], -0.267; with Torsin-1A (Homo sapiens) [8], 0.0992; in [9], 0.214. In [11], the composite z-score was -0.0501. For the same molecule, the z-score is -1.84 (inactive) in assay [2]; 1.38 (inactive) in assay [3]; -0.0892 (inactive) in assay [4]; 1.73 (inactive) in assay [10]; 0.963 (inactive) in [12]; 0.485 (inactive) in [13]. For the same molecule, the z-score in assay [14] is 0.218 (inactive); in assay [15], -0.0843 (inactive); in assay [16], 0.509; in [17] it was 0.964 (inactive); in [18], 1.06 (inactive); in assay [19] it was 2.21. Further, the z-score in [20] is 0.161.
